Measurements published in article PMC4336329 (PLoS ONE, 2015).
Screen size: about 310,000 compounds; about 14,000 (4.5%) showed an effect of 50% or more. Effects have a minus sign here. For the sample, strong results were picked, then their nearest neighbours and some compounds at random.

target: human ether-à-go-go-related gene (hERG) potassium channel (human, UniProt Q12809); test: primary screen, population patch clamp on CHO cells stably expressing hERG; higher = less effect of the substance
Sequence (Q12809 whole entry, looked up): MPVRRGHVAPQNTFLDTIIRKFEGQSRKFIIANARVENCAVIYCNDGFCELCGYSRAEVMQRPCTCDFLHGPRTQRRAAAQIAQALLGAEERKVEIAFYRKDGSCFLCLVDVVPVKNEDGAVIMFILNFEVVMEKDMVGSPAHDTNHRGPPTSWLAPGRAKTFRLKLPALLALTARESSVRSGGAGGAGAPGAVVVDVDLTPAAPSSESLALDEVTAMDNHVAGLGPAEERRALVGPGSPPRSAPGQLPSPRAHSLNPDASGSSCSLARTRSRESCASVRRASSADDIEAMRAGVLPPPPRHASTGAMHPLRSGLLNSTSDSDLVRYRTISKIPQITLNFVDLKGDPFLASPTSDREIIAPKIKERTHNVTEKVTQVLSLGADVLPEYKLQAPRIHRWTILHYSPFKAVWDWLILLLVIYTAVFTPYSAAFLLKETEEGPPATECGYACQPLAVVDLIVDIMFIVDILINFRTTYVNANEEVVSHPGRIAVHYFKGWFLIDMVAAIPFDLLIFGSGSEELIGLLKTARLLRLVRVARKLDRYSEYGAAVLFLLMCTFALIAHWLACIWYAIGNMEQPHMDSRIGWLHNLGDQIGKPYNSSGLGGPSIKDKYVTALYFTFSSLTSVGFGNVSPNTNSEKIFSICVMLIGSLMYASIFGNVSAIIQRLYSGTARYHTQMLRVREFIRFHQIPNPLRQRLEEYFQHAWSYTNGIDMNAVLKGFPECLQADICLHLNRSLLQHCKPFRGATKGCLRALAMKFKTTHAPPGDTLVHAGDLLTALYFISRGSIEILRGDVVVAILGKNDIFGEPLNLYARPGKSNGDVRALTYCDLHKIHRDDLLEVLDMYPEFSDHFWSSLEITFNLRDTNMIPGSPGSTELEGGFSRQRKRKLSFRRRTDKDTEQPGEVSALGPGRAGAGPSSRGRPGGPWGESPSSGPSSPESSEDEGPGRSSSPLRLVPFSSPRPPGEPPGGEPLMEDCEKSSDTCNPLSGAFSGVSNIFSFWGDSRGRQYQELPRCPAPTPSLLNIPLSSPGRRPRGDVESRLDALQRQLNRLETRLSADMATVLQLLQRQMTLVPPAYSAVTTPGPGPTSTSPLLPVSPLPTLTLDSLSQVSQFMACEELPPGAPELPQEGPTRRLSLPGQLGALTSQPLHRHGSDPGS
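Further: peak tail current of the secondary pulse compared with the same well before compound.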

Row | Structure (SMILES) | hERG current change (%, negative = inhibition) at 10uM [%]
1 | COc1ccc(S(=O)(=O)N2CCOCC2)cc1C(=O)N(C)Cc1ccccc1F | -37.8
2 | O=C(CCCC(=O)N1CCN(c2ccc([N+](=O)[O-])cc2)CC1)c1ccccc1 | -72
3 | O=c1[nH]c(=O)n(Cc2ccco2)c(O)c1C=NC1CC1 | 9.35
4 | CN(C)c1ccc(/C=C2\SC(N3CCCCC3)=NC2=O)cc1 | -21.8
5 | OC(COc1ccccc1)CN1CCN(c2ncccn2)CC1 (stereo not drawn) | -22.9
6 | Cc1ccc(C(=O)Nn2cnnc2)cc1Cl | 16.3
7 | COc1ccc(/C=N/OCC(=O)N2CC3(C)CC2CC(C)(C)C3)cc1 (stereo not drawn) | -56
8 | O=C(CCCOc1ccccc1)N1CCN(c2ccccn2)CC1 | -8.9
9 | N#Cc1ccc(CN2CCN(C(=O)c3ccc(S(=O)(=O)N4CCCCCC4)cc3)CC2)cc1 | -40.9
10 | CN(CCOc1ccc(Br)cc1)CC(O)COc1ccc(C#N)cc1 (stereo not drawn) | -16.3
11 | Cc1cc(C)nc(/N=C(\N)Nc2ccc(CC(=O)OC(C)C)cc2)n1 | -67.6
12 | COc1cccc2c(C)cc(N3CCCCCC3)nc12 | -52.9
13 | CCC(c1nnnn1Cc1ccccc1)N1CCN(c2ccccc2)CC1 (stereo not drawn) | -8.7
14 | O=C(CSc1ncn[nH]1)Nc1ccc(Br)cc1F | -5.57
15 | O=C(N/N=C/c1ccc(OC(=O)c2ccc3c(c2)OCO3)cc1)c1cncc(Br)c1 | 10.8
16 | O=C(CSc1ncnc2c1oc1ccccc12)NCc1ccco1 | -12.4
17 | CCc1ccc(NC(=O)NCCN2CCN(c3ccc(OC)cc3)CC2)cc1 | -14.1
18 | CS(=O)(=O)c1cccc(C(=O)NCc2ccccc2)c1 | -0.394
19 | CCC(=O)Nc1cc(-c2nnc(OC)c3ccccc23)ccc1N1CCOCC1 | -5.46
20 | O=C(CSc1nnc(-c2ccncc2)o1)Nc1nncs1 | 15.5
21 | Cl.NC(=O)C1CCN(C(c2ccccc2F)c2nnnn2Cc2ccco2)CC1 (stereo not drawn) | 11.1

Row | Structure (SMILES) | hERG current change (%, negative = inhibition) at 10uM [%]
22 | O=C(O)CCN1c2ccccc2Sc2ccccc21 | 16.5
23 | CCCc1cc(CNC(=O)C2CCC(=O)N(CCc3cccc(F)c3)C2)on1 (stereo not drawn) | -49.6
24 | O=C(NCCN1CCOCC1)c1ccc(Cl)c(Cl)c1 | -2.39
25 | CCOC(=O)c1nc2cc3n(c(CC(C)C)c-2c1C)CC(C)=C3C.Cl | -74
26 | COc1ccccc1NC1=NC(C)(C)N=C(N)N1 | 23.2
27 | C[C@@H](C(=O)NC1CCCC1)N1C(=O)N2CCc3c([nH]c4ccccc34)[C@@]2(C)C1=O | -27.5
28 | CNC(=O)C(C)N1c2cccc3cccc(c23)S1(=O)=O (stereo not drawn) | 22.3
29 | Cc1sc2nc(C)n(/N=C/c3ccccc3O)c(=O)c2c1C | -7.37
30 | COc1cc2c(C(=O)N3CCOCC3)c(CSc3ccccc3)n(C)c2cc1Br | -6.35
31 | CCCN1CCN(CCCNC(=O)C2CCCN(c3nc4ccc(OCC)cc4s3)C2)CC1 (stereo not drawn) | -56.7
32 | Cc1cc(C)c(C(=O)N2CCCC(N3CCN(c4cccc(C(F)(F)F)c4)CC3)C2)o1 (stereo not drawn) | -52.1
33 | CCOc1cc(Br)c(C=O)cc1OCC | 22.1
34 | Cc1nc(N2CCN(S(=O)(=O)c3ccc(F)cc3)CC2)c2c(-c3cccs3)csc2n1 | 11.6
35 | COc1ccc2[nH]c3c(c2c1)CCN1C(=O)N([C@@H](C)C(=O)NCc2ccccc2)C(=O)[C@]31C | 2.42
36 | Cc1ccccc1C(=O)NC1CCN(CC(=O)Nc2ccc3c(c2)OCCO3)CC1 | 2.93
37 | CN1/C(=C\C=C(/C#N)C(=O)Nc2ccc(Cl)cc2)C(C)(C)c2ccccc21 | 13
38 | CC(C)N(CCCNC(=O)CC1Oc2ccccc2NC1=O)Cc1ccccc1 (stereo not drawn) | -26.3
39 | OCCC1CN(Cc2ccn[nH]2)CCN1Cc1ccc(F)c(F)c1 (stereo not drawn) | 9.54
40 | N#Cc1cc2cc3c(cc2nc1NCCNC(=S)NCCCN1CCOCC1)OCO3 | 14.2
41 | COc1cccc(/C=C(/C#N)c2ccc(F)cc2)c1OCc1cccc(C(=O)O)c1 | 11.4
42 | Cc1cc(C)nc(-n2nc(C)cc2NC(=O)c2ccc(F)cc2F)n1 | -0.0513

Row | Structure (SMILES) | hERG current change (%, negative = inhibition) at 10uM [%]
43 | Cc1cccn2c(=O)c3cc(S(=O)(=O)c4ccc(Br)cc4)c(=N)n(C4CCCC4)c3nc12 | 9.92
44 | O=C(CSc1nc2ccccc2n1-c1ccccc1)Nc1ncc(Cl)cc1Cl | 12.1
45 | Cl.O=C1c2cccc3c2[C@H](CCC3)CN1[C@@H]1CN2CCC1CC2 | -46.2
46 | N#C/C(=C/c1ccc(O)cc1)C(=O)NCc1ccc(Cl)cc1 | 23.1
47 | O=C(c1ccc(Cl)cc1)N1CCC(C(=O)N2CCN(c3ncccn3)CC2)CC1 | -56.6
48 | COCCNC(=O)c1cccc(OC2CCN(Cc3cccc(C(C)=O)c3)CC2)c1 | 6.74
49 | COc1ccc(N2CCN(CC(=O)c3ccccc3)CC2)cc1 | 11
50 | CCC(=O)Nc1c2c(nn1-c1cccc(Cl)c1)CS(=O)(=O)C2 | -38.7
51 | O=C(CSCc1ccc([N+](=O)[O-])cc1)N/N=C/c1ccncc1 | -49.1
52 | COc1ccc(NC(=O)c2ccccc2CC[N+](=O)[O-])cc1 | 9.51
53 | Cn1cc(/C=N/NC(=O)c2cccc([N+](=O)[O-])c2)c2ccccc21 | 14.8
54 | CCn1cc(CN(C)C(=O)/C=C/c2ccc([N+](=O)[O-])cc2)c(C)n1 | -59.4
55 | CN1CCC(OC(=O)c2ccccc2Cl)CC1.Cl | 0.522
56 | Cc1ccc2oc(=O)c3cnn(CC(=O)NC4CCCCC4C)c3c2c1 (stereo not drawn) | 8.43
57 | Cn1c(=O)c2c(nc(N3CCN(c4ccc([N+](=O)[O-])cc4)CC3)n2C)n(C)c1=O | -76.2
58 | Cn1c(N2CCC(C(N)=O)CC2)nc2c1c(=O)n(Cc1cccc(Br)c1)c(=O)n2C | -64.7
59 | OCC1(Cc2ccccc2F)CCCN(CCc2ccccc2)C1 (stereo not drawn) | -74.8
60 | CCCCNC(=O)N1CCN(c2ccnc3cc(Cl)ccc23)CC1 | -78.2
61 | O=C(NCCCN1CCc2ccccc2C1)C1CCN(c2nnc(-n3cccc3)s2)CC1 | -55.6
62 | O=c1[nH]c(CN2CCOCC2)nc2ccccc12 | 0.449
63 | CN1CCN(c2ccccc2NC(=O)c2ccc(N3CCCC3)c([N+](=O)[O-])c2)CC1 | -48.5

Row | Structure (SMILES) | hERG current change (%, negative = inhibition) at 10uM [%]
64 | CC(=O)NCCc1nc2cc(NC(=O)COc3ccc(C)cc3)ccc2n1C | 14.2
65 | C/C(=N\Nc1ccccc1)c1c(O)n(Cc2ccccc2)c(=O)[nH]c1=O | 8.42
66 | O=C1c2cccnc2C(=O)N1Cc1ccc(S(=O)(=O)NCc2ccco2)s1 | 16.2
67 | O=C(CCCOc1ccc(Cl)cc1Cl)N/N=C/c1cccc([N+](=O)[O-])c1 | 9.56
68 | COc1ccc(NC(=O)N2C3CCCC2CC(NC(=O)c2ccccc2)C3)cc1 (stereo not drawn) | -15.9
69 | Cl.OC(COCc1ccccc1)CN1CCN(c2ccccc2F)CC1 (stereo not drawn) | -45.9
70 | Cc1ccc(C(=O)c2c3ccc([N+](=O)[O-])cc3[n+]([O-])n2CCCC(N)=O)cc1 | -36.6
71 | O=C(c1cccc([N+](=O)[O-])c1)N1CCN(C(=O)c2ccco2)CC1 | -10.8
72 | COc1cc2c(cc1OC)-c1c(OC)c(OC)cc3ccnc(c13)C2=O | -30.7
73 | CN1CCC(OC(=O)Cc2ccccc2)CC1.Cl | 5.22
74 | CS(=O)(=O)Cc1ccc(C(=O)N2CCCC2c2cccs2)cc1 (stereo not drawn) | 16.9
75 | O=C(c1ccccc1)c1c2c(cc3sc4ccccc4[n+]13)-c1cccc3cccc-2c13.[Br-] | -76.8
76 | CCn1cc(C(=O)NCc2ccco2)c(=O)c2cc(F)c(N3CCN(C(=O)c4ccco4)CC3)cc21 | -26.4
77 | COc1ccc(S(=O)(=O)N2CCC(O)(c3ccc(Cl)cc3)CC2)cc1 | 24.2
78 | O=C(C1=C[C@@H](c2coc3ccccc3c2=O)C[C@@H](OCCCCO)O1)N1CCN(Cc2ccccc2)CC1 | -57.9
79 | COc1cccc(Nc2ncc(C(=O)O)c3ccccc23)c1 | -1.48
80 | Cc1cccc(OCCC(=O)Nc2ccc(N3CCOCC3)cc2N2CCOCC2)c1 | -19.7
81 | COCCNC(=O)CN(C(=O)CCC(=O)Nc1ccccn1)c1ccc(C)c(C)c1 | 16
82 | NC(=O)c1cc(C(N)=O)nc(Cl)n1 | 16.1
83 | C(=N\N=C\c1cccs1)/c1cccs1 | -2.57
84 | COC(=O)C1=C(C)N(C)C(=O)NC1c1ccccc1 (stereo not drawn) | -5.95
